According to ChEMBL document CHEMBL3988442, “University of Dundee, Small-Polar-MMV Screening Library” (2021):
For some assays here: Measured potencies and affinities stand elsewhere.

How the values were obtained:
Parameters in all cases: scale not given: direction of the effect not stated beside the values
[1] = molecular target: Protein translocase subunit SecA (Escherichia coli (strain K12)) (UniProt P10408); assay: Assay to Identify E. coli SecA ATPase Inhibitors; format: functional; settings: 30 µM
Chain of Protein translocase subunit SecA (Escherichia coli (strain K12)) (P10408 whole entry): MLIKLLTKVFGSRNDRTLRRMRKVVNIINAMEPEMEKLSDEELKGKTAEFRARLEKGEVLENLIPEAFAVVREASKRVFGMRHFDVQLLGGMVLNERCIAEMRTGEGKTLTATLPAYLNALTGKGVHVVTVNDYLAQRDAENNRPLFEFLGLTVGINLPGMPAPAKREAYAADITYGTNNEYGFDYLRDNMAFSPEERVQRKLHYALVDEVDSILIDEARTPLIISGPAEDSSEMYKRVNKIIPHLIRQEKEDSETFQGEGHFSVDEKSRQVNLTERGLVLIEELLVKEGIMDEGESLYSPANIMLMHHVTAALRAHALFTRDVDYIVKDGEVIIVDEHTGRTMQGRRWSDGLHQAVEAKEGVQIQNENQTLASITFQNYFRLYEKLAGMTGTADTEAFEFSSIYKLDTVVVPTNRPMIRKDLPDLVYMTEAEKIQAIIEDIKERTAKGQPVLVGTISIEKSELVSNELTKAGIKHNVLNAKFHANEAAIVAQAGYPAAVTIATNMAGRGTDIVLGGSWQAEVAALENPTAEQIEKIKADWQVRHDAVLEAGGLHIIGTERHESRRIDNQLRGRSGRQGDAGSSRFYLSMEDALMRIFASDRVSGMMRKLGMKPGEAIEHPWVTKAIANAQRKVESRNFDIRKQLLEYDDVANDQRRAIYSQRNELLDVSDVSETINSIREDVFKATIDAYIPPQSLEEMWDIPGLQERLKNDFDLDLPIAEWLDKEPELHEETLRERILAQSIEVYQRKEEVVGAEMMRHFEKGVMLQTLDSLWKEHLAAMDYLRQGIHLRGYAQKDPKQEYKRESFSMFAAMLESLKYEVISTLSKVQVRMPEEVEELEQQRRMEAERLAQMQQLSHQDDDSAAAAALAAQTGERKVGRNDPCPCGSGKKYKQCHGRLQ

[2] = molecular target: T1, Ubiquitin-activating enzyme e1, putative (Leishmania donovani (strain BPK282A1)) (UniProt E9BSI1); assay: Leishmania donovani Ubiquitin Activating Enzyme (LdE1); format: functional; settings: 30 µM
T1 sequence (whole entry): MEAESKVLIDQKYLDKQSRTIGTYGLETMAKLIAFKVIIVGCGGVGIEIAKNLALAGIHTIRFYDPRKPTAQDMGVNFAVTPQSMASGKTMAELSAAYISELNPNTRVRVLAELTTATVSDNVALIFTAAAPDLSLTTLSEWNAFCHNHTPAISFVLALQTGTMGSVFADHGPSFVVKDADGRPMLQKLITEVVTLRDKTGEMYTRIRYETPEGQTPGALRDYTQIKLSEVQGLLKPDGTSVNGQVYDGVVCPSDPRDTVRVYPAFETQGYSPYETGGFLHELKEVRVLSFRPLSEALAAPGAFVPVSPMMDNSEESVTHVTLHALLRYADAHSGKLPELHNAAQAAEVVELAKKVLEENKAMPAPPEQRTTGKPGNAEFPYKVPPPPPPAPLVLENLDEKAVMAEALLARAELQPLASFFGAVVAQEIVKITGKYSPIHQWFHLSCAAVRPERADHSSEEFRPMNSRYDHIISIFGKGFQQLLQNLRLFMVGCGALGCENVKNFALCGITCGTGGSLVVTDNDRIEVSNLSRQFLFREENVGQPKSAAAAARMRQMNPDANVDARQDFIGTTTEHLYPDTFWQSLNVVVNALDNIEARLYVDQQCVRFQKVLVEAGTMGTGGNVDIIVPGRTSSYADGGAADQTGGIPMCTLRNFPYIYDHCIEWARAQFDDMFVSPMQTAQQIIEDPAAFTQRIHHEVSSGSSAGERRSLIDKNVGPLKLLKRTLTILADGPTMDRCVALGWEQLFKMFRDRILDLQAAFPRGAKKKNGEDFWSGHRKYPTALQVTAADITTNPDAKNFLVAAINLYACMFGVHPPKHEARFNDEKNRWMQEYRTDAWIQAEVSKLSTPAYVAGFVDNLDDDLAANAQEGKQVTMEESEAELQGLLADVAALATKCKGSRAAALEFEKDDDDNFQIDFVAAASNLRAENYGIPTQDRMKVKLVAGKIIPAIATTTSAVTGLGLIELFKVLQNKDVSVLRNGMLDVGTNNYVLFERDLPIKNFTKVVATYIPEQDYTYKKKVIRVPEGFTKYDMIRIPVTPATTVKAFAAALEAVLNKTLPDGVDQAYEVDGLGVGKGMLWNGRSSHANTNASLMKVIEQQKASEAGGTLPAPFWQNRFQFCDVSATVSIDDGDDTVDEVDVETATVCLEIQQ

[3] = molecular target: AMP-activated protein kinase, AMPK (Homo sapiens) (UniProt P54646+O43741+P54619+Q9UGJ0+Q9Y478+Q13131+Q9UGI9); assay: AMP-dependent Kinase enzyme assay. An in vitro enzyme assay that detects ADP turnover that is directly proportional to AMPK activity. This uses naive AMPK that is activated during the assay with MK-8722; format: functional; settings: 30 µM
[4] = molecular target: Sialic acid-binding Ig-like lectin 9 (Homo sapiens) (UniProt Q9Y336); assay: Hs-Siglec9 ALPHAscreen SOP 20170721; settings: 10 µM
Chain of Sialic acid-binding Ig-like lectin 9 (Homo sapiens) (Q9Y336 whole entry): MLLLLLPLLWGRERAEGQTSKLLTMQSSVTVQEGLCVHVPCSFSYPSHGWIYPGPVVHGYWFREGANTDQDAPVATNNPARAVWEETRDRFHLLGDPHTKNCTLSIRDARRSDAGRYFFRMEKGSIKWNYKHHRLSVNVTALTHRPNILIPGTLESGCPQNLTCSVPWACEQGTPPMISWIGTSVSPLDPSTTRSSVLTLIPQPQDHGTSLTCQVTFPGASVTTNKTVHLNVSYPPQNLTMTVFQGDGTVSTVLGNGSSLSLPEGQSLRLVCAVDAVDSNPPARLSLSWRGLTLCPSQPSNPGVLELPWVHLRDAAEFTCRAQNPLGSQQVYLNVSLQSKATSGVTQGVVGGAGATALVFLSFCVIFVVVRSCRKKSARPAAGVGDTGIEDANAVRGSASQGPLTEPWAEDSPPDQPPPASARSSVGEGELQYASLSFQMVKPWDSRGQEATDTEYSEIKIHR

[5] = system: Trypanosoma cruzi; assay: Trypanosoma cruzi phosphomannomutase and mannose-1-phosphate guanylyltransferase assay; format: functional; settings: 10 µM
[6] = molecular target: T2, Arginase-2, mitochondrial (Homo sapiens) (UniProt P78540); assay: in vitro enzyme assay to detect the production of urea directly proportional to the activity of Arginase II; format: functional; settings: 33.3 µM; note: in the data most compounds retested in dose-response had high values
T2 sequence (whole entry): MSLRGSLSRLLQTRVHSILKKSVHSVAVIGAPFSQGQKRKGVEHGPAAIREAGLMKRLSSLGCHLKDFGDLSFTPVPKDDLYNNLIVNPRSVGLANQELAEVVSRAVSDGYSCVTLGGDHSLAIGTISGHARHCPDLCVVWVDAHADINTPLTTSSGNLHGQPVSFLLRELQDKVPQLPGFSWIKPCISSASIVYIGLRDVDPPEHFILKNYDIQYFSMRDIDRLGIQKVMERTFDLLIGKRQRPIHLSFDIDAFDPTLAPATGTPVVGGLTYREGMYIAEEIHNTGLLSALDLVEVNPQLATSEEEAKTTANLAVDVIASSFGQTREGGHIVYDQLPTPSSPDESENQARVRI

[7] = molecular target: T3, Proteasome subunit beta (Trypanosoma cruzi) (UniProt O96673); assay: Trypanosoma cruzi proteasome chymotrypsin-like activity (TcProtChymo) assay.; note: in the data most compounds retested in dose-response had high values; format: functional; settings: 9.37 µM
T3 sequence (whole entry): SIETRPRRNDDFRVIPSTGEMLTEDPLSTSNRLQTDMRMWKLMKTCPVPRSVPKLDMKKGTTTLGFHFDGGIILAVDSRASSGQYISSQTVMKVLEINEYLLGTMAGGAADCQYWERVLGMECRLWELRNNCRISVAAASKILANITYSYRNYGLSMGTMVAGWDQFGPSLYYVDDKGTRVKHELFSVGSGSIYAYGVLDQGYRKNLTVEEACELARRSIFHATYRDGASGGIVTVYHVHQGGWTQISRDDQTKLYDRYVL

[8] = organism: Homo sapiens; assay: To identify inhibition of the IFN signalling (Jak-Stat) pathway via expression of an eGFP reporter gene under the control of an IFN-stimulated response element (ISRE) containing MxA promoter.; format: functional; settings: 30 µM
[9] = molecular target: T4, Tyrosyl-tRNA synthetase, putative (Trypanosoma cruzi (strain CL Brener)) (UniProt Q4DSP6); assay: Trypanosoma cruzi tyrosyl tRNA synthetase (TcYRS) _High Tyrosine SOP; format: functional; settings: 30 µM; note: in the data most compounds retested in dose-response had high values
T4 sequence (whole entry): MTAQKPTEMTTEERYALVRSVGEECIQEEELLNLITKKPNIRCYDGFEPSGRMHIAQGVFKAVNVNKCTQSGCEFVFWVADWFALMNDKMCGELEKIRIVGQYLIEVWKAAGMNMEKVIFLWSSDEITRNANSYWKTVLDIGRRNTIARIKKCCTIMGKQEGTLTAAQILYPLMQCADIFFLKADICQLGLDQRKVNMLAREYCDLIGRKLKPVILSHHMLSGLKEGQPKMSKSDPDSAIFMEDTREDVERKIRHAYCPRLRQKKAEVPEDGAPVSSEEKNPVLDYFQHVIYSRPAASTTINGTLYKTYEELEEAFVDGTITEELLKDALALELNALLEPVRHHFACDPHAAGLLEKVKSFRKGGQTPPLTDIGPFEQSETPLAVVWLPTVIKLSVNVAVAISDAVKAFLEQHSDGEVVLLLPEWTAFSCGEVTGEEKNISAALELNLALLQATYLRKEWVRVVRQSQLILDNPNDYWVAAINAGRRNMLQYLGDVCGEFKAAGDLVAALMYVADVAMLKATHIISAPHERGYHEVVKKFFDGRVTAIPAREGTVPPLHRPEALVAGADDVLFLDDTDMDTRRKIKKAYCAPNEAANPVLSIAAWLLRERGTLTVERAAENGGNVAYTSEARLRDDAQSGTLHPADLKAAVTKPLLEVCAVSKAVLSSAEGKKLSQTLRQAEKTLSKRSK

[10] = molecular target: T4, Tyrosyl-tRNA synthetase, putative (Trypanosoma cruzi (strain CL Brener)); assay: Trypanosoma cruzi tyrosyl tRNA synthetase (TcYRS) SOP; format: functional; settings: 30 µM
[11] = molecular target: Chromo domain-containing protein 1 (Saccharomyces cerevisiae (strain ATCC 204508 / S288c) (Baker's yeast)) (UniProt P32657); assay: ScCHD-1 Enzyme Inhibition Assay; format: functional; settings: 30 µM; note: in the data most compounds retested in dose-response had high values
Chain of Chromo domain-containing protein 1 (Saccharomyces cerevisiae (strain ATCC 204508 / S288c) (Baker's yeast)) (P32657 whole entry, the tested form may be a part): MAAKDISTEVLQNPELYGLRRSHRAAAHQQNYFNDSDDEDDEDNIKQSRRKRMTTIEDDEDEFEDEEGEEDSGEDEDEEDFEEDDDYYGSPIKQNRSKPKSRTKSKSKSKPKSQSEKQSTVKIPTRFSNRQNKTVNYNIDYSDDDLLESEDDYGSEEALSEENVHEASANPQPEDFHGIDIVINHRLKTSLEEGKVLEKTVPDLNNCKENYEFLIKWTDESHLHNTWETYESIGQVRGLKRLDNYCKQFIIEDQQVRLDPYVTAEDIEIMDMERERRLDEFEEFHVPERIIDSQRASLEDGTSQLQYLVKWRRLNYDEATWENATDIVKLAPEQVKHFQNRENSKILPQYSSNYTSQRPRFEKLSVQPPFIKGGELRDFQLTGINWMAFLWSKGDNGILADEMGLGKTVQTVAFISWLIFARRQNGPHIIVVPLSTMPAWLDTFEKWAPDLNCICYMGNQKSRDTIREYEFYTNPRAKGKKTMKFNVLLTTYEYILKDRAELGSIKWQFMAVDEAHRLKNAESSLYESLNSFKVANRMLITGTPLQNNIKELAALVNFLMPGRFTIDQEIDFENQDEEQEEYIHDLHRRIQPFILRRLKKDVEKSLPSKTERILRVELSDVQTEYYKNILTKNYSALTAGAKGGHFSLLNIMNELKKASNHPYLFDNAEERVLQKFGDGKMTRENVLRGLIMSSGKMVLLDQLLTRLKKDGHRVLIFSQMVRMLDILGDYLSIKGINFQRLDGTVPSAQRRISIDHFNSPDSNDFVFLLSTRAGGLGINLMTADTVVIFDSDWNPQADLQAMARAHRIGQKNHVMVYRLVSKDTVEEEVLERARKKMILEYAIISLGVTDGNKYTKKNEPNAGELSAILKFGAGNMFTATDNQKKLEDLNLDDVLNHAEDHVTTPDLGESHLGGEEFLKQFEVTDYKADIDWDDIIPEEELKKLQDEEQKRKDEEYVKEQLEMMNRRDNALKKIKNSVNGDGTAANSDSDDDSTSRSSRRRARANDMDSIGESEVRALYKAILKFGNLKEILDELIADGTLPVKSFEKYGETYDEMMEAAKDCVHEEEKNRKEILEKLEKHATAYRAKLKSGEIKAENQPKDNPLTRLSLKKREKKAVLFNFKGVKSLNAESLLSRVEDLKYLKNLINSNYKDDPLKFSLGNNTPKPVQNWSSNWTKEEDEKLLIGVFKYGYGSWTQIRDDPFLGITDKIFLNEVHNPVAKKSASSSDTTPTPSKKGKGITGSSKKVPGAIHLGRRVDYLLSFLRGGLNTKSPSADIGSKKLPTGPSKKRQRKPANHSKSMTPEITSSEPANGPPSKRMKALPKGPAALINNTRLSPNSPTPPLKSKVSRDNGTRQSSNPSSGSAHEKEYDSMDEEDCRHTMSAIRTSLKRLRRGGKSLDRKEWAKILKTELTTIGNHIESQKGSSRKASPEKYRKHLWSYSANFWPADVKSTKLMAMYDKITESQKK

SMILES | Percent Effect [1] [%] | Percent Effect [2] [%] | Percent Effect [3] [%] | Percent Effect [4] [%] | Percent Effect [5] [%] | Percent Effect [6] [%] | Percent Effect [7] [%] | Percent Effect [8] [%] | Percent Effect [9] [%] | Percent Effect [10] [%] | Percent Effect [11] [%]
CCOC(=O)N1CCC(C(=O)c2cc(F)ccc2F)CC1 | -3.27 | -2.63 | 4.38 | -6.37 | -1.69 | 4.98 | -3.34 | 10.2 | -1.47 | -4.88 | -0.881
CCC(C)NC(=O)Cc1c(C)nc2c(c1C)c(=O)[nH]n2C (stereo not given) | 0.22 | 13 | 1.2 | 14 | 3.44 | 1.38 | 7.32 | -10.2 | 2.15 | 16.1 | -1.16
O=S(=O)(N1CCCCC1)N1CCc2nc(C3CCNCC3)ncc2C1 | -2.16 | -4.05 | 0.892 | 4.08 | -1.78 | -3.94 | 12.8 | 5.01 | 3.23 | 1.3 | -20.6
CCCNC(=O)c1cc2c(nc1O)CCC(C)C2 (stereo not given) | -3.98 | 14.7 | 2.01 | -2.15 | 5.5 | -13.9 | 9.06 | -2.51 | 6.35 | 10.3 | -8.5
CCOc1cccc(CNC(=O)NCC(O)c2cccc(F)c2)c1 (stereo not given) | -5.26 | 16.2 | -2 | 22.6 | 5.75 | -6.01 | -1.44 | 29.2 | 7.39 | 23.5 | -11.2
CC(C)c1nnc2ccc(N3CCC(C(N)=O)CC3)nn12 | -7.89 | 1.33 | 11.2 | 0.782 | -4.52 | -8.63 | 3.14 | -2.58 | -1.06 | 0 | -7.68
CN1CCCC(CNC(=O)N2CCN(Cc3ccon3)CC2)C1 (stereo not given) | -5.29 | 2.67 | -3.4 | 1.23 | 3.02 | -1.04 | 1.74 | 5.23 | 4.92 | 8.64 | -5.38
CSCC(CCO)NC(=O)Nc1cc(Br)ccc1C (stereo not given) | 0.198 | 5.48 | 11.7 | 4.67 | 2.35 | 4.09 | 15.6 | -12 | 1.07 | 5 | 106
Cc1cc(C)cc(C2(C(=O)NC(C)Cn3ccnc3)CC2)c1 (stereo not given) | -2.27 | 25.3 | -10.3 | 0.0554 | 3.31 | -4.56 | 14.3 | -5.91 | 8.37 | 24.1 | -10.8
Cc1ccc(OCC(=O)NS(=O)(=O)c2cccnc2)cc1C | 0.796 | 15.8 | 3.98 | -2.26 | -7.52 | -3.45 | 17.4 | 29.1 | -1.47 | 4.88 | -9.25
